Compound activity from PubChem.
Sampled rows, rich in hits. Any-hit rate of the full collection: about 2.3%.
Epigenetic mod: derepresses silenced GFP locus in mouse C127i cells | actives 0.09% (n = 68,000) | mouse C127i GFP locus derepression, cytometry, 30 h | Potency, µM (highest dose often 46.1 µM) | AID 597
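Locus derepression in mouse mammary C127i cells whose integrated CMV-GFP reporter is normally silent; GFP expression after 30 h compound treatment was quantified by counting fluorescent cells.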
HBB splice mod: alters splicing of the hemoglobin beta chain; HBB splicing reporter cell assay, activation; EGFP reporter with mutant IVS2-654 intron; response scale: normalised to 500 nM splice-correcting PNA; Potency, µM (series often up to 46.1 µM), usual class: activators; actives 0.06% (n = 65,000); AID 925
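HeLa cells stably expressing EGFP interrupted by mutant beta-globin intron 2 (IVS2-654), 500/well in 2% FCS. Treated with compound for 2 days at 37C. Splicing correction scored as total well GFP intensity (488 nm excitation, 500-520 nm emission); 500 nM antisense PNA served as control.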
UbGFP stabilizer: proteasome inhibitors stabilizing ubiquitin-GFP reporter | Ubiquitin-GFP reporter cells, proteasome inhibition, GFP fluorescence; response scale: untreated = 0%, 10 µM MG-132 = 100% | 67,000 tested, under 10 active | AID 526 | Potency, µM (titrated, usually from 45.9 µM), most hits filed as activators; active means well fitted activation curve with a large enough effect, not every such curve was filed as active; inconclusive means small, poorly fitted or top-dose-only effect, or another doubt; inactive means no such curve, though single readings can be large or run the other way
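Proteasome blockade was scored as a rise in GFP-expressing U2OS cells carrying a ubiquitin(G76V)-GFP construct, imaged after 4 hr compound treatment at 37 °C across a 46 uM–2.9 nM series.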
Tau filament bind: binds recombinant human tau filaments | P10636 | actives 2% (n = 71,000) | Potency, µM (doses to about 57.1 µM) | recombinant tau filaments, thioflavin S fluorescence, 15 h; filaments grown with octadecylsulfate alongside compound;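 further: actives lower thioflavin S fluorescence by blocking filaments or displacing dye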
Target sequence (P10636 whole entry, looked up): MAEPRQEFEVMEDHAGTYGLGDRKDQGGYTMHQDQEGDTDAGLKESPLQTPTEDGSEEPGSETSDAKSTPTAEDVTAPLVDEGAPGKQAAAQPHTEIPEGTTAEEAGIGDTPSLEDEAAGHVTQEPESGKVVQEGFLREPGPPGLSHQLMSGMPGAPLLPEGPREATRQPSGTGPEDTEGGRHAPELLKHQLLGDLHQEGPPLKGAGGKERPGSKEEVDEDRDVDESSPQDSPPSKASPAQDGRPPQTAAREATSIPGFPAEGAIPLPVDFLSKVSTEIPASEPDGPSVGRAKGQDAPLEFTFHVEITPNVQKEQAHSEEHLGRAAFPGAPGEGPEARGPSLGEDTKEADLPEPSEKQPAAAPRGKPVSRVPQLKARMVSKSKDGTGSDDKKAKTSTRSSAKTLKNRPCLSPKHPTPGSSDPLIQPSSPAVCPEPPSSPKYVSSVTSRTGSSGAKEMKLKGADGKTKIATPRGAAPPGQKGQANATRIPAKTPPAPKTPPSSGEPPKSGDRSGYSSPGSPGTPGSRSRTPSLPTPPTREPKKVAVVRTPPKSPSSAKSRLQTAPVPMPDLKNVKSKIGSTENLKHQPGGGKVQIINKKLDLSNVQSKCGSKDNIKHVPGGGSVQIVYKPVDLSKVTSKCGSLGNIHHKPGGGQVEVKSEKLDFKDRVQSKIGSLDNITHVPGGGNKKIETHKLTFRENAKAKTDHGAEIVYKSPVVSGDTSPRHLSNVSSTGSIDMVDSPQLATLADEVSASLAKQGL
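ThS-based fibril read: tau 1 uM final, inducer ODS 30 uM final, 37 C for 15 h, ex 450/em 510 nm.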
15-hLO inh: 15-hLO (ALOX15) enzyme inhibition; P16050; purified 15hLO-1, xylenol orange hydroperoxide absorbance; Potency, µM (titrated, usually from 57.1 µM), actives largely listed as inhibitors; actives 1.4% (n = 74,000); further: nearly all actives have a fitted effect of over 55% in size
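Quantitative HTS in 25 mM Hepes pH 7.5 containing 0.01% Triton X-100: human 15hLO-1 at 40 nM, arachidonic acid at 50 uM, 6 min turnover. Product quantified via ferrous oxidation/xylenol orange, 573:405 nm absorbance ratio.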
ALOX15B inhib: inhibitors of human 15-lipoxygenase 2 (ALOX15B). purified 15hLO-2, xylenol orange hydroperoxide absorbance. actives 0.56% (n = 110,000). O15296. Potency, µM (top dose mostly 57.1 µM), most hits filed as inhibitors; further: nearly all actives have a fitted effect of over 60% in size
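Enzyme 50 nM, AA 45 uM, 25 mM Hepes pH 7.5 + 0.01% Triton X-100; cpd preinc 15 min RT, rxn 90 min RT; stop/detect with 200 uM XO + 300 uM Fe(II) in 50 mM H2SO4, 30 min; A573/A405.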
A number is an active result; ! = not confirmed by another sample; [ ] = remark or other dose. Unless noted, the call rests on the fitted dose curve; in most records, active means well fitted curve in the direction sought with a large enough effect; inconclusive means small, poorly fitted or top-dose-only effect, or another doubt; inactive means no such curve, though single readings can be large; an effect the other way counts as inactive or inconclusive.

For Cc1cc(C)c2cc(CN(Cc3ccc4c(c3)OCO4)Cc3nnnn3Cc3ccco3)c(=O)[nH]c2c1 the results were Epigenetic mod inactive, UbGFP stabilizer inactive, Tau filament bind inactive, 15-hLO inh 10µM and ALOX15B inhib inactive.
Screening Nc1nc2c(cnn2CCc2ccccc2)c2nc(-c3ccco3)nn12 returned HBB splice mod inactive, 15-hLO inh 20µM and ALOX15B inhib inactive.
Screening FC(F)(F)c1cc(CN2CCC3(CCNCC3)CC2)cc(C(F)(F)F)c1 returned Epigenetic mod inactive[9.22 µM], HBB splice mod inactive, UbGFP stabilizer inactive, Tau filament bind 13µM, 15-hLO inh inactive and ALOX15B inhib inactive.
`Cc1noc(C)c1-c1nccc(NCc2cccnc2)n1` gave Epigenetic mod inactive[9.22 µM], HBB splice mod inactive, UbGFP stabilizer inactive, Tau filament bind inactive, 15-hLO inh inactive and ALOX15B inhib inactive.
For CCOC(=O)c1c2c(c(=S)n(-c3ccccc3)c1N)CCC2 the results were Epigenetic mod inactive and ALOX15B inhib inactive.
For COc1ccc(N2C(=O)CC(Nc3ccc(C)cc3)C2=O)cc1 (centres undefined) the results were ALOX15B inhib inactive.
`N#Cc1c2c(c(=S)n(-c3ccccc3)c1N)CCCC2` gave Epigenetic mod inactive, HBB splice mod inactive[0.0738 µM], UbGFP stabilizer inactive[9.17 µM], Tau filament bind inactive[11.4 µM], 15-hLO inh 1.58µM and ALOX15B inhib inactive.
O=C1C2C3CCCC3=C3CCCC3C2C(=O)N1c1ccc(F)cc1 (centres undefined) was read as Epigenetic mod inactive, HBB splice mod inactive, UbGFP stabilizer inactive, Tau filament bind inactive, 15-hLO inh 3.16µM and ALOX15B inhib inactive.
`CN=CC1=C(O)c2ccccc2C1=O` gave Epigenetic mod inactive, HBB splice mod inactive, UbGFP stabilizer inactive, Tau filament bind inactive, 15-hLO inh inactive and ALOX15B inhib inactive.
`COc1ccc(N2C(=O)C3CCCN3C2c2ccc(Cl)cc2)cc1` (centres undefined) gave Epigenetic mod inactive, HBB splice mod inactive, UbGFP stabilizer inactive, Tau filament bind inactive, 15-hLO inh inactive and ALOX15B inhib inactive.
`O=S(=O)(O)c1ccc2c(N=Nc3cccc4ccccc34)c(O)c(S(=O)(=O)O)cc2c1` gave Epigenetic mod inactive[9.22 µM], HBB splice mod inactive[9.22 µM], UbGFP stabilizer inactive[9.17 µM], Tau filament bind inactive[11.4 µM], 15-hLO inh inactive[11.4 µM] and ALOX15B inhib inactive[11.4 µM].
CCC(C)c1ccc(O)c(N)c1 (centres undefined) was read as Epigenetic mod inactive, HBB splice mod inactive, UbGFP stabilizer inactive, Tau filament bind inconclusive, 15-hLO inh 13µM and ALOX15B inhib inconclusive.
`COc1ccc(CCNC(=O)c2sc(=S)n(C)c2N)cc1` gave Epigenetic mod inactive, HBB splice mod inactive, UbGFP stabilizer inactive, Tau filament bind inactive, 15-hLO inh inactive and ALOX15B inhib inactive.
Screening C=CC(=O)OCC(CO)(COC(=O)C=C)COC(=O)C=C returned HBB splice mod inactive, Tau filament bind inactive, 15-hLO inh inactive and ALOX15B inhib inactive.
`NCCNC(=S)S` gave Epigenetic mod inactive[9.22 µM], HBB splice mod inactive[9.22 µM], UbGFP stabilizer inactive[9.17 µM], Tau filament bind inactive[11.4 µM], 15-hLO inh inconclusive and ALOX15B inhib inactive[11.4 µM].
Screening COc1ccc(OC)c(C2CC(=O)N3CN(c4ccccc4)CSC3=C2C#N)c1 (centres undefined) returned Epigenetic mod inactive, HBB splice mod inactive, UbGFP stabilizer inactive, Tau filament bind inactive, 15-hLO inh inconclusive and ALOX15B inhib 10µM.
Screening COc1cccc(Nc2ncc3nc(C)c(=O)n(Cc4cccs4)c3n2)c1 returned Epigenetic mod inactive[9.22 µM], HBB splice mod 16µM, UbGFP stabilizer inactive, Tau filament bind inactive, 15-hLO inh inactive and ALOX15B inhib inactive.
CS(=O)(=O)Nc1cccc(-c2ccc3ncnc(NCc4cccs4)c3c2)c1 was read as Epigenetic mod inactive[9.22 µM], HBB splice mod inactive, UbGFP stabilizer inactive, Tau filament bind inactive, 15-hLO inh inactive and ALOX15B inhib inactive.
C=CCOc1ccccc1/C=c1\sc2nc(=O)c(C)nn2c1=O was read as Epigenetic mod inactive, HBB splice mod inactive, UbGFP stabilizer inactive, Tau filament bind 25.1µM and 15-hLO inh inactive.
For O=C(O)[C@@H]1[C@@H](C(=O)NCc2ccccn2)[C@@H]2C=C[C@@H]1O2 the results were Epigenetic mod inactive[9.22 µM], HBB splice mod inactive[9.22 µM], UbGFP stabilizer inactive[9.17 µM], Tau filament bind inactive[11.4 µM], 15-hLO inh inactive[11.4 µM] and ALOX15B inhib inactive[11.4 µM].
`O=C(Nc1ccc2c(c1)nc1n2CCN(C2CCCCC2)C1)NC1CCCCC1` gave ALOX15B inhib inactive.
Cc1ccccc1Nc1nnc(SCC(=O)NC(=O)NCc2ccco2)s1 was read as Epigenetic mod inactive, HBB splice mod inactive, UbGFP stabilizer inactive, Tau filament bind inactive, 15-hLO inh 15.8µM and ALOX15B inhib inactive.
`CCOC(=O)c1sc(NC(=O)CSc2nnnn2-c2ccc(C)cc2C)nc1C` gave Epigenetic mod inactive, UbGFP stabilizer inactive, Tau filament bind inactive, 15-hLO inh inactive and ALOX15B inhib inactive.
`CC(C)C(O)(C(C)C)C(C)C` gave Epigenetic mod inactive[9.22 µM], HBB splice mod inactive[9.22 µM], UbGFP stabilizer inactive[9.17 µM], Tau filament bind inactive[11.4 µM], 15-hLO inh inactive[11.4 µM] and ALOX15B inhib inactive[11.4 µM].
For COC(=O)c1cc(=O)c(O)c2c(O)c(O)ccc2c1 the results were 15-hLO inh inconclusive and ALOX15B inhib inactive.
`CSc1ccc2c(c1)N(CC[C@H]1CCCCN1C)c1ccccc1S2` gave Epigenetic mod inactive, HBB splice mod inactive, UbGFP stabilizer inactive, Tau filament bind 4µM!, 15-hLO inh inconclusive and ALOX15B inhib inactive.
For COC(=O)c1ccc(C(NC(=O)OCc2ccccc2)/C(=C/[C@@H](C)C(=O)N[C@@H](CO)Cc2ccccc2)c2cccnc2)cc1 (some centres undefined) the results were HBB splice mod inactive, Tau filament bind inactive, 15-hLO inh 25.1µM and ALOX15B inhib inactive.
Screening Cc1ccc(N=Cc2cccc(O)c2O)c(C)c1 returned 15-hLO inh 6.3µM and ALOX15B inhib inconclusive.
